Measurements published in PubChem BioAssay (EPA / NIEHS).
Records with an inconclusive call do not appear. Some structures have more than one record in an assay (separate samples or runs), and their calls can disagree. Activity calls are given as the source filed them. The calls were made as follows: active = hit-call score of the fitted dose curve at least 0.9, where 1 is the maximum; inconclusive = response in the unintended direction; inactive = score below 0.9.

target: human Peroxisome Proliferator-activated Receptor alpha (PPARa), PPARA (gene 5465) (UniProt Q07869); assay: ATG_PPARa_TRANS: Attagene TRANS-FACTORIAL HepG2 Assay for human Peroxisome Proliferator-activated Receptor alpha (PPARa) (AID 2283001);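 as to AC50: potency for gain of reporter signal over DMSO so agonist or activator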
Experimental: ATG_TRANS is a cell-based, multiplexed-readout assay that uses HepG2, a human liver cell line, with measurements taken at 24 hours after chemical dosing in a 24-well plate.ATG_PPARa_TRANS is one of 30 assay component(s) measured or calculated from the ATG_TRANS assay. It is designed to make measurements of mRNA induction, a form of inducible reporter, as detected with fluorescence intensity signals by Reverse transcription polymerase chain reaction (RT-PCR) and Capillary electrophoresis technology.Data from the assay component ATG_PPARa_TRANS was analyzed into 1 assay endpoint. This assay endpoint, ATG_PPARa_TRANS, was analyzed in the positive analysis fitting direction relative to DMSO as the negative control and baseline of activity. Using a type of inducible reporter, measures of mRNA for gain-of-signal activity can be used to understand the reporter gene at the transcription factor-level as they relate to the gene PPARA. Furthermore, this assay endpoint can be referred to as a primary readout, because this assay has produced multiple assay endpoints where this one serves a reporter gene function. To generalize the intended target to other relatable targets, this assay endpoint is annotated to the nuclear receptor intended target family, where the subfamily is non-steroidal.
Human liver HepG2 cells are transiently transfected with multiple reporter transcription units (MRTUs) in 6-well plates using FuGene 6 reagent (Roche; 3 ml FuGene/1 mg DNA). The MRTU constructs are regulated by a cis-regulating element (promoter). […] A major difference between the CIS and TRANS system is that in CIS activities of endogenous TFs are measured, whereas the TRANS assay evaluates changes in activities of exogenous, chimeric NR-Gal4 proteins. […] At the end of 24 hour incubation, total RNA was isolated using TriZol reagent (Invitrogen). The isolated RNA is then reverse-transcribed using oligo(dT) primer and Mo-MLV reverse transcriptase (Invitrogen) with DNAse I (Ambion) treatment for 30 min. The one-tenth of the produced cDNA was amplified by PCR using Taq DNA polymerase (Invitrogen) and two reporter sequence-specific primers. The PCR products were fluorescently labeled by primer extension with 6-arboxyfluorescein (6-FAM) 5'-labeled reporter sequence-specific primer (2 min at 95 C, 20 s at 68 C and 10 min at 72 C) and these products were digested with 5U of HpaI (New England Biolabs) for 2h at 37 C. The fragments were purified using Qiaquick PCR columns (Qiagen), analyzed on an ABI 3130xL genetic analyzer (Applied Biosystems) with peak positions identified by using a set of X-rhodamine (ROX)-labeled MapMarker1000 molecular weight standards (BioVentures). The raw capillary electrophoresis data was processed using Attagraph software (Attagene).

Sequence of human Peroxisome Proliferator-activated Receptor alpha (PPARa), PPARA (gene 5465) (Q07869 whole entry, looked up): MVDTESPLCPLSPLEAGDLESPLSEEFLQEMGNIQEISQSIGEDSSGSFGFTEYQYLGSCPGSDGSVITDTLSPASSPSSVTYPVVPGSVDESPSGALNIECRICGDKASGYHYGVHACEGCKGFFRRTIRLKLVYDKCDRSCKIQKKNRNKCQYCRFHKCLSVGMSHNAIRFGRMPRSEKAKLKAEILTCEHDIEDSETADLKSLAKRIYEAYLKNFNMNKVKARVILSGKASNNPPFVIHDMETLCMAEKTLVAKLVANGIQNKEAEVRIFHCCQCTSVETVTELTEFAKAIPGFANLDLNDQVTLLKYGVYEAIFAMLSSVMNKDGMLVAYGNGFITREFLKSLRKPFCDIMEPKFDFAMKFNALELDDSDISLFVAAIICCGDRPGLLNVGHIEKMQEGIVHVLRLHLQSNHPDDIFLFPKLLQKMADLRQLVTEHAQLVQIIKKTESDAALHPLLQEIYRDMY

SMILES | outcome | AC50
COP(N)(=O)SC (stereo not given) | inactive | 
N#Cc1cc(Br)c(O)c(Br)c1 |  | 15.9 µM (active)
Oc1ccccc1-c1ccccc1 | inactive | 
Cc1cc(Cl)ccc1OCC(=O)O | inactive | 
CN(C)C(=S)SSC(=S)N(C)C | inactive | 
O=C(Nc1ccccc1)Nc1ccnc(Cl)c1 | inactive | 
CCCCNC(=O)n1c(NC(=O)OC)nc2ccccc21 | inactive | 
COc1nc(C)nc(NC(=O)NS(=O)(=O)c2ccccc2CCC(F)(F)F)n1 | inactive | 
CCc1nn(C)c(C(=O)NCc2ccc(C(C)(C)C)cc2)c1Cl | inactive | 
CCCC1COC(Cn2cncn2)(c2ccc(Cl)cc2Cl)O1 (stereo not given) | inactive | 
Fc1ccc(Oc2ccnc3cc(Cl)cc(Cl)c23)cc1 | inactive | 
CC1=C(C(=O)Nc2ccccc2)SCCO1 | inactive | 
CCCN(CCC)c1c([N+](=O)[O-])cc(S(N)(=O)=O)cc1[N+](=O)[O-] | inactive | 55.3 µM (active)
Cc1c(F)c(F)c(COC(=O)C2C(/C=C(\Cl)C(F)(F)F)C2(C)C)c(F)c1F (stereo not given) | inactive | 
CCCCOC(=O)c1ccccc1C(=O)OCCCC | inactive | 
N#Cc1nn(-c2c(Cl)cc(C(F)(F)F)cc2Cl)c(N)c1S(=O)C(F)(F)F (stereo not given) | inactive | 
CCCCC(CC)COC(=O)c1ccccc1C(=O)OCC(CC)CCCC (stereo not given) | inactive | 
COC(=O)c1ccccc1C(=O)OC | inactive | 
COc1ccc(C(c2ccc(OC)cc2)C(Cl)(Cl)Cl)cc1 | inactive | 

SMILES | outcome | AC50
CCNc1nc(Cl)nc(NC(C)C)n1 | inactive | 
C=CC1(C)OC(=O)N(c2cc(Cl)cc(Cl)c2)C1=O (stereo not given) | inactive | 
CNC(=O)ON=CC(C)(C)SC | inactive | 
Cc1ccc(-c2c(Cl)nc(C#N)n2S(=O)(=O)N(C)C)cc1 | inactive | 
CCOC(=O)CC(SP(=S)(OC)OC)C(=O)OCC (stereo not given) | inactive | 
CC(C)Oc1cc(-n2nc(C(C)(C)C)oc2=O)c(Cl)cc1Cl | inactive | 
C=CCC1=C(C)[C@@H](OC(=O)[C@@H]2[C@@H](C=C(C)C)C2(C)C)CC1=O | inactive | 
CCCCNC(=O)OCC#CI | inactive | 
COc1nc(NC(C)C)nc(NC(C)C)n1 | inactive | 
CC(Oc1ccc(Cl)cc1Cl)C(=O)O (stereo not given) | inactive | 
CO/C=C(/C(=O)OC)c1ccccc1Oc1cc(Oc2ccccc2C#N)ncn1 | inactive | 
CCOP(=S)(OCC)SCn1c(=O)oc2cc(Cl)ccc21 | inactive | 
COC(=O)N(OC)c1ccccc1COc1ccn(-c2ccc(Cl)cc2)n1 | inactive | 
C=CCC1=C(C)C(OC(=O)C2C(C=C(C)C)C2(C)C)CC1=O (stereo not given) | inactive | 1.05 µM (active)
CON(C)C(=O)Nc1ccc(Cl)c(Cl)c1 | inactive | 
CNC(=S)S | inactive | 
O=C(O)c1nc(Cl)ccc1Cl | inactive | 
CC(C)(C)c1ccc(CSc2cnn(C(C)(C)C)c(=O)c2Cl)cc1 | inactive | 
COc1nc(C)nc(NC(=O)NS(=O)(=O)c2ccccc2Cl)n1 | inactive | 
